Laboratory results from PubChem BioAssay (NCI).
This is part of a sample that, as a whole, favours compounds with a hit. Of some 79,000 tested, about 15% had one in any assay. Active and inactive are the calls of the source. Rule as the data show it: active = growth inhibition above about 70%; inactive = the rest.

Assay: NCI Yeast Anticancer Drug Screen. Data for the wt2 strain (AID 169);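 also: 0% = growth of vehicle-treated yeast cultures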
Conditions: S. cerevisiae wt2 strain growth inhibition, stronger effect = higher value
Experimental: Growth inhibition of yeast strains with defined genetic alterations is measured as a screen for potential anti-cancer activity. Selected strains with alterations in DNA damage repair or cell cycle control were exposed to compounds and growth inhibition was measured relative to vehicle treated controls. The strain used in this assay is wt2

Measured: growth inhibition

COc1ccc(C(NCCNC(c2ccc(OC)c(OC)c2)c2cc3c(cc2O)OCO3)c2cc3c(cc2O)OCO3)cc1OC (stereo not given)
active: at 100.0 µM 99%
inactive: at 1.2 µM -1% | at 3.7 µM -2% | at 11.0 µM 7% | at 33.0 µM 50%

CNC(=O)OCc1c(COC(=O)NC)c2n(c1C)-c1ccc(OC)cc1CCC2
inactive: at 1.2 µM 8% | at 3.7 µM 9% | at 11.0 µM -7% | at 33.0 µM 66%
active: at 100.0 µM 98%

NC(=S)NC(=S)Nc1ccccc1
inactive: at 1.2 µM -5% | at 3.7 µM 6% | at 11.0 µM -1% | at 33.0 µM 1% | at 100.0 µM 42%

Cc1c(C)c(C)c(CSC(=N)N)c(C)c1C
active: at 100.0 µM 99%
inactive: at 1.2 µM -41% | at 3.7 µM -38% | at 11.0 µM -32% | at 33.0 µM 57%

O=C1OC(OC/C(Br)=C(\Br)COC2OC(=O)C(Cl)=C2Cl)C(Cl)=C1Cl (stereo not given)
inactive: at 1.2 µM -1% | at 3.7 µM -2% | at 11.0 µM 0% | at 33.0 µM 3% | at 100.0 µM 10%

COc1cccc(/C=N/C(/N=C/c2cccc(OC)c2O)c2cccc(OC)c2O)c1O
inactive: at 1.2 µM 0% | at 3.7 µM 7% | at 11.0 µM 4% | at 33.0 µM 24%
active: at 100.0 µM 93%

CC(C)c1ccc(NC(=S)NC(=O)c2ccccc2)cc1
inactive: at 1.2 µM -25% | at 3.7 µM -26% | at 11.0 µM -6% | at 33.0 µM 46% | at 100.0 µM 37%

O=P(NC1CCCCC1)(OCc1ccccc1)OCc1ccccc1
inactive: at 1.2 µM 1% | at 3.7 µM 2% | at 11.0 µM 2% | at 33.0 µM 4% | at 100.0 µM 8%
